# Screens: PubChem BioAssay, Broad Institute
# A selection: hits, their analogues and other compounds. The true share with any hit is near 2.2%.
# LMP1 NFkB inh: inhibitors of Epstein-Barr LMP1-induced NF-kappaB reporter. LMP1-induced NF-kappaB luciferase reporter cells, luminescence. inhibition, % at 12.5 µM. actives 0.69% (n = 350,000). AID 504558; in the data active = inhibition above about 41%; inconclusive = no clear call, values can overlap the other calls
# MITF TRPM1 inh: inhibitors of MITF-driven TRPM1 promoter in melanoma cells; AID 488899; actives 0.83% (n = 330,000); inhibition, % at 12.5 µM; SK-MEL-5 TRPM1 promoter luciferase, 24 h;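 active = mean inhibition across replicates of 60% or more, whatever share of single replicates reaches that level; inconclusive = some that reach 60%, reason not given; inactive = mean inhibition across replicates below 60%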
# PGC1a acetyl inh: lowers PGC1a acetylation signal in U2OS cells; AlphaScreen anti-acetyl-lysine; with virally co-expressed GCN5 acetyltransferase; inhibition, % at 15.6 µM; actives 0.17% (n = 350,000);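 active = every replicate shows inhibition of at least 40%; inconclusive = mean inhibition at least 40% but some replicate below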
# PAX8 reporter: PAX8 transcriptional activity inhibition; actives 1.2% (n = 360,000); RMG-I TPO-luciferase reporter, SteadyGlo, 24 h; inhibition, % at 12.6 µM;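 active = mean replicate inhibition at least 60% with every replicate also reaching 60%; inconclusive = only one of the two criteria is met; inactive = mean below 60% and not all replicates reaching 60%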;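 also: luciferase light reporting Pax8 driven TPO promoter activity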
# LGR2 inh: inhibitors of bursicon-induced Drosophila LGR2 receptor cAMP signaling. HEK293 LGR2, CRE-luciferase, bursicon-stimulated, 4 h. inhibition, % at 9.99 µM. actives 0.35% (n = 380,000);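 active = drop in luminescence signal, shown as inhibition above about 50% in the replicate tests, limit read from the data, passing the limit was not always enough; inconclusive = probably only some replicates passing the limit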;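 also: agonist challenge used bursicon conditioned medium at about half maximal strength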
# EWS-Fli block: blocks EWS/Fli oncoprotein-driven transcription. A673 NR0B1-luciferase reporter, viability-normalised. inhibition, % at 12.6 µM. actives 0.67% (n = 350,000). AID 651661;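 active = mean inhibition of at least 50% after viability correction, with every replicate also passing that limit; inconclusive = mean reaches 50% but only one of two replicates passes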;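 also: firefly luciferase signal divided by Alamar Blue viability fluorescence both relative to DMSO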
# Numbers stand for hits; – = inactive; ? = inconclusive; · = no result given.
SMILES,LMP1 NFkB inh,MITF TRPM1 inh,PGC1a acetyl inh,PAX8 reporter,LGR2 inh,EWS-Fli block
O=C1C(C2=NC(c3ccccn3)C3C(=O)N(c4ccc(OC(F)(F)F)cc4)C(=O)C23)=C(O)c2ccccc21 (configuration not stated),–,75.0,–,–,–,–
COc1ccc(-c2cnc3c(c2)C(=O)N([C@@H](C)CO)C[C@@H](C)[C@H](CN(C)S(C)(=O)=O)O3)cc1,·,·,–,·,–,–
Cn1nnnc1Sc1ncnc2scc(-c3ccccc3Cl)c12,–,–,–,91.4,–,–
Cn1c(NCc2ccccc2)nc2c1c(=O)n(Cc1ccc(Br)cc1)c(=O)n2C,–,–,–,·,·,·
CC1CN(N=Cc2ccc([N+](=O)[O-])o2)C(=N)O1 (configuration not stated),–,–,–,–,–,–
CC(=NNC(=S)Nc1ccc(C)cc1)c1ccccn1,62,–,–,–,–,–
COc1ccc(N/C=C2\CCc3ccccc3C2=O)cc1,–,–,–,–,81,–
COc1cc(CN2[C@@H]3CNC[C@H]2C3c2ccc(-c3cccc(C)c3)cc2)cc(OC)c1 (some centres not stated),·,·,–,–,–,–
COc1ccc(CN2C[C@@H](C)[C@@H](OC)CN(C)C(=O)c3cc(NC(C)=O)ccc3OC[C@@H]2C)cc1,·,·,–,·,–,–
COc1ccc(C(=O)NC(=S)NNC(=O)COc2ccccc2)cc1,–,–,–,109.3,–,–
CN1c2ccccc2C(C)(C)C12C=Nc1c(cc(N3CCOCC3)c3ccccc13)O2 (configuration not stated),–,–,·,72.4,·,·
COc1ccc(NC(=O)O/N=C/c2c(C)nn(C(C)(C)C)c2C)cc1,–,–,–,–,·,–
COc1cc2cc(-c3ccc(OC)c(OC)c3C)nc(N)c2cc1OC,·,·,–,71,–,52
CN(Cc1ccccc1)N=Nc1ccccc1,–,·,·,–,–,–
CO[C@@H]1CN(C)C(=O)c2cc(NC(=O)C3CCCCC3)ccc2OC[C@@H](C)N(Cc2nccs2)C[C@@H]1C,·,·,–,–,–,–
CO[C@@H]1CN(C)C(=O)c2cc(NC(=O)NC3CCCCC3)ccc2OC[C@H](C)N(C(C)=O)C[C@@H]1C,·,·,–,·,–,–
CC(C)C(=O)Nc1ccc2c(c1)C(=O)N(C)[C@@H]1CC[C@@H](CC(=O)NCc3ccc(F)cc3)O[C@@H]1CO2,·,·,–,–,–,–
CCOC(=O)/C=c1\s/c(=C\c2ccc3cc(OC)ccc3c2)c(=O)n1CC(=O)NCC1CCCO1 (configuration not stated),–,68.0,–,·,–,·
COC(=O)Cn1c(O)c(N=NC(=O)CNC(=O)c2ccc3c(c2)OCCO3)c2ccccc21,–,–,–,–,–,·
O=C(Nc1ccc(N2CCCCC2)cc1)c1ccc([N+](=O)[O-])o1,–,–,·,–,–,–
CNC[C@@H]1OCCCC[C@@H](C)Oc2ccc(NS(=O)(=O)c3ccc(C)cc3)cc2C(=O)N([C@H](C)CO)C[C@H]1C,·,·,–,–,–,–
Cc1ccc(C(=O)NCCN(C)C)c(C)c1,–,–,–,–,·,·
CO[C@H]1CN(C)C(=O)c2ccc(NS(=O)(=O)c3cn(C)cn3)cc2OC[C@@H](C)N(CCC(F)(F)F)C[C@H]1C,·,·,–,–,–,–
COc1ccc(-c2ccc(C3[C@@H]4CN(Cc5cccc(OC)c5)C[C@H]3N4)cc2)cc1 (some centres not stated),·,·,–,–,–,–
O=C(Nc1nc2cc3c(cc2s1)OCCO3)c1ccncc1,–,–,?,–,–,–
SMILES,LMP1 NFkB inh,MITF TRPM1 inh,PGC1a acetyl inh,PAX8 reporter,LGR2 inh,EWS-Fli block
CCCC(=O)Nc1ccc2c(c1)C(=O)N(C)C[C@@H](OC)[C@@H](C)CN(Cc1ccccn1)[C@H](C)CO2,·,·,–,–,–,–
Cc1ccc(OCC(=O)c2cc(C)n(CC(F)(F)F)c2C)c([N+](=O)[O-])n1,–,–,–,–,·,–
O=S(=O)(Nc1cccc(-c2cn3cccnc3n2)c1)c1ccc(Cl)cc1,–,–,·,132,–,–
CCOc1ccccc1C(=O)Nc1c[nH]c(=O)[nH]c1=O,–,–,–,–,–,–
COc1ccc(CN2C(=O)c3cccnc3C2Nc2cc(Cl)ccc2OC)cc1 (configuration not stated),65.8,–,–,·,–,·
CC(/C=N/n1c(-c2cccnc2)n[nH]c1=S)=C\c1ccccc1,–,–,–,–,·,·
Cn1c(Cn2cnc([N+](=O)[O-])n2)nnc1SCC(=O)Nc1ccccc1,–,–,–,81.4,–,–
Cc1ccoc1C(=O)Nc1ccc2ccccc2c1,–,–,·,–,60.0,51.4
c1ccc(CNc2nc(NCc3cccs3)nc3ccsc23)cc1,·,·,–,–,57,–
CC(C)NC(=O)c1ccc(-c2cccc(C(F)(F)F)c2)o1,–,–,–,·,–,·
O=C(N/N=C/c1sc2ccccc2c1O)c1cccc2ccccc12,54,–,·,–,–,·
Cc1ccccc1S(=O)(=O)N1[C@H](CO)[C@@H](c2ccc(-c3ccc(F)cc3)cc2)[C@@H]1C#N,·,·,–,–,–,–
COc1ccc(S(=O)(=O)N2c3ccccc3OCC2C)cc1 (configuration not stated),–,–,–,–,–,73.7
O=C(Nc1nc2cc3c(cc2s1)OCO3)c1ccco1,58,–,–,–,71,64
Cc1cc([N+](=O)[O-])nn1Cc1ccc(C(=O)N/N=C/c2ccc(O)cc2O)cc1,–,–,–,63,–,·
COc1cccc(NC(=O)N[C@@H]2C=C[C@@H](CC(=O)NCc3ccncn3)O[C@H]2CO)c1,·,·,–,–,–,–
COC(=O)C1=C(C)N(Cc2ccc(C(F)(F)F)cc2)C(=NCc2ccccc2)NC1c1ccccc1 (configuration not stated),·,·,·,–,–,–
S=C(N/N=C/c1ccc2ncccc2c1)Nc1cccnc1,54.8,–,·,–,?,–
C[C@@H]1CN([C@H](C)CO)S(=O)(=O)c2ccc(-c3ccc(C#N)cc3)cc2O[C@H]1CN(C)Cc1cccc(F)c1,·,·,–,–,–,–
CO[C@H]1CN(C)C(=O)c2ccc(NS(=O)(=O)c3ccc(-c4ccccc4)cc3)cc2OC[C@@H](C)NC[C@H]1C,·,·,–,–,–,–
C#CCOCCOCCOCCNc1nc(N2CCOCC2)nc(N2CCN(C(=O)CCCCCCCCCCNC(=O)[C@@H](CCSC)n3cc(CCO)nn3)CC2)n1,–,–,–,–,–,–
COC(=O)C1=C(C)N(Cc2cccc(C(F)(F)F)c2)C(=NCc2ccc(C(F)(F)F)cc2)NC1c1ccccc1 (configuration not stated),·,·,·,–,–,51.6
C#CCOCCOCCOCCNc1nc(N2CCN(C(=O)CCCCCCCCCCNC(=O)Cn3cc(C[C@@H](C)O)nn3)CC2)nc(N2CCN(C(=O)CCCCCCCCCCNC(=O)[C@H](CCCCN)n3cc(C[C@@H](C)CC)nn3)CC2)n1,–,82.7,·,·,·,·
Cc1c(O)ccc2c(CN3CCN(Cc4ccccc4)CC3)cc(=O)oc12,–,–,–,–,–,–
COc1ccc(S(=O)(=O)Nc2ccc3c(c2)CC(=O)N([C@H](C)CO)C[C@H](C)[C@@H](CN(C)Cc2ccc(Cl)c(Cl)c2)O3)cc1,·,·,–,75.3,–,–
